Where “and” joins values, the source holds several entries; their conditions need not be identical. Identical values can stand only once. Calls of active or inactive are those of the source. Cut-off read from the data, not from the text of the source, unless noted: active = parasite load remaining mostly below about 12% (no sharp cut-off); inactive = mostly above about 10%.

Assay [1] can be described thus: hESC survival regulators, cell-based (AID 493140; call rule not given here;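 note: cells exposed to compounds for four days before counting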). Conditions: human embryonic stem cell survival screen; stronger effect = higher value.
Assay [2] can be described thus: liver-stage malaria parasite growth inhibition, primary screen, cell-based, HepG2, luciferase luminescence, HepG2 viability (AID 624349).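 Note: 100% = mean of DMSO negative control wells on the same plate.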 The settings on record: P. berghei liver stage in HepG2, luciferase luminescence, concentration not given here; parasite load remaining: stronger effect = lower value; viability: measured here: HepG2 viability without parasites.
Assay [3] can be described thus: stimulators of nuclear beta-catenin in C2C12, primary screen, imaging, WNT3A-conditioned medium, mouse C2C12, NPC library (AID 1117326; in the data active = nuclear beta-catenin stimulation mostly above about 4.2%, no sharp cut-off; inactive = mostly below about 10%). The settings on record: stronger effect = higher value.
Assay [4] can be described thus: stimulators of insulin release from INS-1E, primary screen, cell-based, 5 mM glucose, NPC library (AID 1117329;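 active = compound raises insulin release from rat beta cells at 5 mM glucose, no numeric limit stated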). The settings on record: rat INS-1E insulin secretion, at 10 µM, stronger effect = higher value.
Assay [5] in a line: growth inhibition of GSK3B-pretreated HCT116 cells – cell-based, CellTiter-Glo, 0.2 to 20 µM (AID 1117336;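 active = compounds lowering colon cancer cell viability after pretreatment blocking the GSK3B kinase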). Conditions: HCT116 viability after GSK3B inhibitor, at 20 µM, stronger effect = higher value.
A short description of assay [6]: inhibition of endothelial tube formation, primary screen, imaging, VEGF stimulated, CD31 staining, tube area, NPC library (AID 1117340;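 active = compound that reduces growth-factor-driven endothelial tube area in a mixed cell culture, no cutoff stated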). Conditions: VEGF-stimulated ADSC/ECFC co-culture, at 10 µM, stronger effect = higher value.
Assay [7] can be described thus: glucagon-like peptide 1 release enhancers, primary assay, NCI-H716 cell line, NPC library (AID 1117341;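 active = compound raises GLP1 secretion from the human gut endocrine cells, with no numeric limit stated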). Conditions: NCI-H716 cells, at 10 µM, stronger effect = higher value.
Assay [8] in a line: HCT116 colon cancer cell growth inhibition, primary screen, CellTiter-Glo luminescence, NPC library (AID 1117342;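 active = compounds that lower survival of HCT116 colon cancer cells in the luminescence readout, no numeric limit stated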). The settings on record: at 20 µM (top of the series).
Assay [9] can be described thus: CellTiter-Glo luminescent readout of SW480 viability loss, NPC library primary (AID 1117343;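 active = compounds that lower viability of the colon cancer cells in the luminescence readout, with no numeric limit stated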). Conditions: CellTiter-Glo luminescence; at 20 µM (top of the series) unless noted.
Assay [10] in a line: decreased DLD-1 cellular survival, CellTiter-Glo luminescent readout, NPC compound collection, primary HTS (AID 1117346;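 active = compounds that lower survival of DLD-1 colon cancer cells in the luminescence readout, no cutoff given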). Conditions: DLD-1 viability, CellTiter-Glo luminescence; at 20 µM (top of the series).
Assay [11] is described as follows: differential killing of epithelial or mesenchymal cells, primary screen, imaging, PC-3E GFP, TEM4-18 mCherry, co-culture (AID 1345086;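 active = compounds killing one labelled cell type while sparing the other, by normalised counts and ratio limits, not self-fluorescent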;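 for all read-outs here: cells exposed to compound for 72 h before imaging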;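 for red/green cell ratio (normalised): normalised mesenchymal count divided by normalised epithelial count so high means epithelial killing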). Conditions: imaging cell counts, at 1 µM; for red/green cell ratio (normalised): actives lie on both sides, counts scaled to control wells, 1 = unselective.
Assay [12] in a line: sensitizers of A549 cells to miR-34 induction, primary screen, imaging, A549 dox-inducible miR-34, nuclei and caspase counts (AID 1347080;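 active = compounds whose cell count with miR-34 switched on is under 0.7 times the count with it off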). Conditions: A549 miR-34 inducible, Hoechst nuclei count, 48 h.
The nature of assay [13]: survival rescue of mitochondrial mutant cells in low glucose, primary screen, MELAS cybrids, Rieske KO mouse fibroblasts, CellTiter-Glo (AID 1508586;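 active = mean z-score across replicates of 1.96 or higher in either the MELAS or the Rieske mutant cell line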;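 note: z relative to plate mean and SD of compound and empty wells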).
Assay [14] deals with NAD(+) hydrolase SARM1 (Homo sapiens) (UniProt Q6SZW1). The assay is described as follows: SARM1 TIR NADase inhibitors, cell lysate, NAD-Glo luminescence (AID 1508614;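 active = compound whose remaining NAD level is above about 45 nM, limit read from the data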;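 note: higher remaining NAD means stronger inhibition of SARM1 NADase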). Conditions: SAM-TIR HEK293T lysate NADase, at 1 µM, stronger effect = higher value.
Setting [15] is: measured here: epithelial PC-3E GFP cell survival.
Where [16] appears, read: measured here: mesenchymal TEM4-18 mCherry cell survival.
[17] abbreviates: stronger effect = lower value, cell number ratio, induced over uninduced.
[18] abbreviates: measured here: relative caspase fold change +Dox/-Dox.
The mark [19] stands for this setting: measured here: total cells with miR-34 induction, stronger effect = lower value.
The mark [20] stands for this setting: measured here: total cells without miR-34 induction.
Where [21] appears, read: MELAS cybrid survival, CellTiter-Glo 48 h, stronger effect = higher value.
The mark [22] stands for this setting: Rieske KO mouse fibroblast survival, CellTiter-Glo 72 h.

Chain of NAD(+) hydrolase SARM1 (Homo sapiens) (Q6SZW1 whole entry, looked up): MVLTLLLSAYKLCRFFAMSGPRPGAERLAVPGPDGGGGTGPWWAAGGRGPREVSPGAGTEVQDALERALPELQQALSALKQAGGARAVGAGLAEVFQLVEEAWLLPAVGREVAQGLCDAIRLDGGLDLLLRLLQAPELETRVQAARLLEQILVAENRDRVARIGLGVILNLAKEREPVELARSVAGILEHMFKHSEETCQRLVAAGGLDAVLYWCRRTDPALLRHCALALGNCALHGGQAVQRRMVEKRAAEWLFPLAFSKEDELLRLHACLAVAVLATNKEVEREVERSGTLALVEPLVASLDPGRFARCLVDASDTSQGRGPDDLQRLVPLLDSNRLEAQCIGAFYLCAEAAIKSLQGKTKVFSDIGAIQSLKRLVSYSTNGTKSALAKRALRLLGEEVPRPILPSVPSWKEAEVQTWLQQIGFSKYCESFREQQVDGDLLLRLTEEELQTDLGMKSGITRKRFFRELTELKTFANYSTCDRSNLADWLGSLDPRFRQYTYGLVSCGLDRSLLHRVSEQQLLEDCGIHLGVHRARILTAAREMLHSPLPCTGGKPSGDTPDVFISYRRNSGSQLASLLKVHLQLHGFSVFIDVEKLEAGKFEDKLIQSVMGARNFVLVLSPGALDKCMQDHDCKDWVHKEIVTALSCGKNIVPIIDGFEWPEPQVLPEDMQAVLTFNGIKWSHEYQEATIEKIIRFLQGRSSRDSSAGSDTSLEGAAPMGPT

On to `Cc1c(N)c(=O)n(-c2ccccc2)n1C`, for which, in assay [1], the survival is 19.6 (inactive). Further, in assay [2], the parasite load remaining was 27.9% (inactive) and 86.5% (inactive) and 114% (inactive). The viability in assay [2] was 47% and 66.5% and 89.3%. Besides, the nuclear beta-catenin stimulation was 1.1% (inactive) in assay [3] (at 10 µM) and 1.8% in [3] (stimulation, at 2 µM). Further, in assay [4], the insulin secretion stimulation was -0.3% (inactive). Moreover, the viability decrease in assay [5] is -9.25% (inactive). Also, the tube area decrease in assay [6] was -13.4% (inactive). The GLP1 secretion stimulation in assay [7] was 1.1% (inactive). In assay [8], the inhibition of viability is -5.1% (inactive). The viability decrease (inhibition) in [9] was 45.9% (inactive); in assay [10], 10.9% (inactive). Further, the red/green cell ratio (normalised) in assay [11] was 0.99 (inactive). The normalised cell number in assay [11] (setting [15]) came to 1.14; in [11] (setting [16]) it was 1.13. Besides, the fold change is 0.844 (inactive) in assay [12] (setting [17]) and 1.06 in [12] (setting [18]). Moreover, the cell count in [12] (setting [19]) was found to be 8260; in assay [12] (setting [20]), 9790. For the same molecule, the z-score in assay [13] (setting [21]) is -0.073 (inactive); in assay [13] (setting [22]) it was -0.119.
Take `CCCOc1cc(N)ccc1C(=O)OCCN(CC)CC`: in assay [1], the survival is 9.5 (inactive). In addition, the parasite load remaining in assay [2] is 77.2% (inactive). The viability in assay [2] was 75.5%. Moreover, the nuclear beta-catenin stimulation in [3] (at 10 µM) was 0% (inactive); in assay [3] (stimulation, at 2 µM), 0.6%. In addition, the insulin secretion stimulation in assay [4] is 4.5% (inactive). Further, in [5], the viability decrease is -4.1% (inactive). For the same molecule, the tube area decrease in assay [6] was -15.3% (inactive). The GLP1 secretion stimulation in assay [7] is -1.7% (inactive). Also, the inhibition of viability in assay [8] is -3.9% (inactive). In addition, the values for the viability decrease (inhibition) in [9] and in [10] were 4% (inactive) and -9.1% (inactive), respectively. For the same molecule, the red/green cell ratio (normalised) in assay [11] is 1 (inactive). Moreover, the normalised cell number in [11] (setting [15]) and in assay [11] (setting [16]) was 1.21 each time. The fold change in assay [12] (setting [17]) is 0.973 (inactive); in assay [12] (setting [18]), 0.697. The cell count stood at 9580 in assay [12] (setting [19]) and 9850 in [12] (setting [20]). Further, the z-score was -0.734 (inactive) in assay [13] (setting [21]) and -0.617 in [13] (setting [22]). In addition, the remaining NAD in assay [14] is 10 nM (inactive).
Regarding `[O-][n+]1cccc(CO)c1`, the nuclear beta-catenin stimulation was -0.4% (inactive) in assay [3] (at 10 µM) and 0.6% in assay [3] (stimulation, at 2 µM). In addition, the insulin secretion stimulation in [4] is 2.1% (inactive). Moreover, the viability decrease in [5] is -35% (inactive). Also, the tube area decrease in assay [6] was 18.7% (inactive). In assay [7], the GLP1 secretion stimulation was -4.1% (inactive). For the same molecule, the inhibition of viability in [8] is 1.43% (inactive). Moreover, the viability decrease (inhibition) in assay [9] is -11.9% (inactive); in assay [10], -6% (inactive). Moreover, the red/green cell ratio (normalised) in assay [11] is 0.9 (inactive). Further, the normalised cell number in [11] (setting [15]) was found to be 1.13; in assay [11] (setting [16]) it was 1.02. Besides, the fold change in [12] (setting [17]) was 0.861 (inactive); in assay [12] (setting [18]) it was 0.917. Besides, the cell count in assay [12] (setting [19]) was 7710; in [12] (setting [20]), 8950. Moreover, the remaining NAD in assay [14] was 10 nM (inactive).
`CC(C)(C)NCC(O)COc1cccc2c1CCC(=O)N2` (configuration not stated): the survival in [1] was 7.75 (inactive). For the same molecule, the parasite load remaining in assay [2] is 126% (inactive) and 79.2% (inactive). For the same molecule, the viability in assay [2] was 105% and 76.8%. Besides, the nuclear beta-catenin stimulation is 0.7% (inactive) in assay [3] (at 10 µM) and 1.8% in assay [3] (stimulation, at 2 µM). In addition, the insulin secretion stimulation in assay [4] is 1.4% (inactive). In addition, the viability decrease in [5] is -25.9% (inactive). For the same molecule, in [6], the tube area decrease is -2.9% (inactive). In addition, the GLP1 secretion stimulation in [7] is 1.2% (inactive). The inhibition of viability in [8] is -1.83% (inactive). In addition, the viability decrease (inhibition) in assay [9] was -26.6% (inactive); in [10] it was -8.8% (inactive). In addition, the red/green cell ratio (normalised) in assay [11] was 1.13 (inactive). The normalised cell number in assay [11] (setting [15]) stood at 1.2; in assay [11] (setting [16]), 1.36. Also, the fold change is 0.805 (inactive) and 0.903 (inactive) in [12] (setting [17]); 0.997 and 0.693 in assay [12] (setting [18]). The cell count in [12] (setting [19]) is 8680 and 7910; in assay [12] (setting [20]), 10800 and 8760. In addition, the z-score was -0.229 (inactive) and 0.6 (inactive) in assay [13] (setting [21]); -0.22 and -0.0871 in assay [13] (setting [22]). For the same molecule, the remaining NAD in [14] is 10 nM (inactive).

The record behind these values is PubChem BioAssay.
